Laboratory results taken from publication PMC4336329 (PLoS ONE, 2015).
About 14,000 (4.5%) of roughly 310,000 compounds showed an effect of 50% or more. Effects have a minus sign here. For the sample, strong results were picked, then their nearest neighbours and some compounds at random.

biological target: human ether-à-go-go-related gene (hERG) potassium channel (human, UniProt Q12809); test: primary screen, population patch clamp on CHO cells stably expressing hERG; higher = less effect of the substance
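Also: peak tail current of the secondary pulse compared with the same well before compound.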

Chain of human ether-à-go-go-related gene (hERG) potassium channel (Q12809 whole entry, looked up): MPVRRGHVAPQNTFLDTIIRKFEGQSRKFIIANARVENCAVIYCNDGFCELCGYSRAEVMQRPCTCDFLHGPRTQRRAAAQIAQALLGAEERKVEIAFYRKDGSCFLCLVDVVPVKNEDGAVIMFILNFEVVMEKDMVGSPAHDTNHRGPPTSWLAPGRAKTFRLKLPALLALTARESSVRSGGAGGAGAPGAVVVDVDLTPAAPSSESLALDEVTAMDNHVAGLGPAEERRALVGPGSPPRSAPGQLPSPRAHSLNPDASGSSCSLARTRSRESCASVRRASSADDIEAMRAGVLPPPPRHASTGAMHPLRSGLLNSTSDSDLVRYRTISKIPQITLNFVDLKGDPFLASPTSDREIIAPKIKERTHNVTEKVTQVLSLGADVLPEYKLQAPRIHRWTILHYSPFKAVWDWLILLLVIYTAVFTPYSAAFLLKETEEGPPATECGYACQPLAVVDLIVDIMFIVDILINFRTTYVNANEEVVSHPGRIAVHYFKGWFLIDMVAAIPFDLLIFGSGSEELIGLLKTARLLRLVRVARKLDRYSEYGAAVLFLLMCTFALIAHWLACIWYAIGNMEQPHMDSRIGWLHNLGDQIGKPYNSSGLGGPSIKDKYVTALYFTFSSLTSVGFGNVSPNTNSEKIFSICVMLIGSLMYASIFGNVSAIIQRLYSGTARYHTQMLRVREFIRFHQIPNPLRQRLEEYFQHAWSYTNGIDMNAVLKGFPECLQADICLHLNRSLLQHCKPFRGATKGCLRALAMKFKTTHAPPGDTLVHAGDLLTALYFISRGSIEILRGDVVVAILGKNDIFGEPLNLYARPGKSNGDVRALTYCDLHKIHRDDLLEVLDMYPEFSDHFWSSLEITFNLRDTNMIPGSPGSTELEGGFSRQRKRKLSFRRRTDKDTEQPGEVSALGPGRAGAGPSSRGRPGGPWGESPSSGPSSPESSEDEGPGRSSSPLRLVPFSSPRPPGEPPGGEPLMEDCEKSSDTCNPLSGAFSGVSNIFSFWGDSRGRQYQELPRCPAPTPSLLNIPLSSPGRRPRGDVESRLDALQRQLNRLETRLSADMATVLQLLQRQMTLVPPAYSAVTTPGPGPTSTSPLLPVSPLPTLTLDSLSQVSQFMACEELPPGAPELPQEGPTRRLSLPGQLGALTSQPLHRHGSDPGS

Row | SMILES | hERG current change (%, negative = inhibition) at 10uM [%]
1 | Cc1ccc(C2(c3noc(CN4CCC(c5ccncc5)CC4)n3)CCCC2)cc1 | -55.5
2 | O=C(NC1CCCC1)c1ccc(CSc2nc3ccncc3n2Cc2ccc(F)cc2)cc1 | -40.7
3 | COC(=O)c1ccc(C(=O)OC)c(NC(=O)/C=C/C(=O)O)c1 | 5.06
4 | Br.CCOC(=O)CN1C2=NCCCN2c2ccccc21 | 2.95
5 | Cc1ccc2[nH]c(=O)c(CN(CCCN3CCOCC3)C(=O)Nc3ccc(Cl)cc3)cc2c1 | -71.7
6 | COc1ccc(NC(=O)COC(=O)CCCC2=NS(=O)(=O)c3ccccc3N2)cc1Cl | 38.8
7 | CCc1ccc(NC(=O)COc2cccc(-n3cnnn3)c2)cc1 | -68
8 | COc1ccc(Br)cc1CNCCc1ccc2c(c1)OCO2 | -60.7
9 | COc1cccc(N2CCN(C(=O)C3CCC(=O)N(C4CCCCCC4)C3)CC2)c1 (stereo not shown) | -32.8
10 | O=C1C=C(c2ccc(-c3ccccc3)cc2)C[C@@H](c2ccc(Cl)cc2)C1 | 21.8
11 | CSc1nc(SCC(=O)NCc2ccco2)c2c3c(sc2n1)CN(C)CC3 | -0.986
12 | CCN1CCCc2cc(CN(CCN3CCOCC3)C(=S)Nc3ccc(C)cc3)ccc21 | -8.41
13 | CCOC(=O)C1CCN(Cc2ccc(OCc3ccccc3)c(OC)c2)CC1.O=C(O)C(=O)O | -19.3
14 | CC(C)CN1CCN(Cc2nc(C(C)C)cs2)CC1CCO (stereo not shown) | 1.27
15 | CCOC(=O)c1c(NC(=O)c2cccs2)sc(CC)c1-c1cccs1 | -11
16 | CCCNC(=O)C(Cc1ccc(I)cc1)NC(=O)c1ccc(C#N)cc1 (stereo not shown) | 8.48
17 | O=C(c1ccc([N+](=O)[O-])o1)N1CCN(c2nc3c(F)cc(F)cc3s2)CC1 | -54.7
18 | Brc1ccc2c(c1)C(OC1CN3CCC1CC3)c1ccccc1CS2.O=C(O)/C=C\C(=O)O (stereo not shown) | -71.4
19 | CCOc1ccc(C(=O)CCC(=O)N2CCN(S(=O)(=O)c3cccc(F)c3)CC2)cc1 | -30.7
20 | CCOC(=O)C1CCN(C(=O)C2CCC(=O)N(CC3CCCCC3)C2)CC1 (stereo not shown) | 0.313
21 | c1ccc2c(c1)nc(NCc1ccc3c(c1)OCO3)n2CCN1CCOCC1 | -66.8
22 | COc1ccc(-c2csc(-c3cccs3)n2)c(OC)c1 | 15.8

Row | SMILES | hERG current change (%, negative = inhibition) at 10uM [%]
23 | Cc1cccc2sc(NC(=O)C3CCN(C(=O)c4ccco4)CC3)nc12 | -71.6
24 | Br.CCn1c2c(c(=N)c3c1CCC3)CCCC2 | -2.41
25 | CC(=O)Oc1ccc(-c2cc3ccccc3oc2=O)cc1 | 0.436
26 | CC(NC(=O)[C@H](NC(=O)[C@@H]1Cc2ccccc2CN1)c1ccccc1)c1ccccc1 (stereo partly shown) | -32.9
27 | O=Cc1ccnc(-c2ccc(OC(=O)c3ccco3)cc2)n1 | 7.26
28 | Cc1ccc(S(=O)(=O)N(C)C)cc1NC(=S)N1CCc2ccccc21 | 11.5
29 | Br.COCCn1c(-c2ccccc2)csc1=Nc1cccnc1 | -68.3
30 | COCCn1c(SCC(=O)N2CCCCC2)nc2c([nH]c3ccccc32)c1=O | -20.5
31 | Cc1ccc2c(c1)nnn2C1CCN(C(=O)c2ccccc2F)CC1 | -18.1
32 | Cc1onc(-c2ccccc2Cl)c1-c1nc(-c2ccncc2)no1 | -10.9
33 | Cc1cccn2c(=O)c3cc(S(=O)(=O)c4ccccc4)c(=N)n(Cc4ccc(F)cc4)c3nc12 | 24.7
34 | Cc1ccc(OCC(=O)N2CCN(C(=O)c3ccc([N+](=O)[O-])cc3)CC2)cc1 | -83.4
35 | O=C(NCCCn1ccnc1)/C(=C/c1ccco1)NC(=O)c1ccco1 | -45.6
36 | COc1ccc(N2CCN(CCC(N)=O)CC2)cc1 | 3.39
37 | COc1cccc(Cn2cccc(NC(=O)Nc3cccc(C#N)c3)c2=O)c1 | 6.1
38 | CCn1nnnc1SCC(=O)Nc1cc(OC)cc(OC)c1 | 11.8
39 | COC(=O)C(C)n1cnc2c(nnn2-c2ccc(C)cc2)c1=O (stereo not shown) | -10.6
40 | COc1ccc2nc(SC(C)C(=O)NC3(C#N)CCCCC3)[nH]c2c1 (stereo not shown) | -20.1
41 | O=C(/C=C/c1ccc(Cl)cc1)N1CCN(c2c(Cl)cccc2[N+](=O)[O-])CC1 | -58
42 | COc1cccc(OCC(O)CN2C(C)CCCC2C)c1.Cl (stereo not shown) | 10.8
43 | O=C(/C=C/c1ccc(Cl)cc1Cl)N1CCc2ccccc21 | -1.39
44 | O=C(CSc1ccc2nnc(-c3ccccn3)n2n1)N1CCOCC1 | -24.5

Row | SMILES | hERG current change (%, negative = inhibition) at 10uM [%]
45 | O=C(O)C(=O)O.c1ccc(CN2CCN(CCOCCOc3ccc4c(c3)CCC4)CC2)cc1 | -5.19
46 | Nc1nc2ccccc2n1/N=C/c1cccnc1 | 2.44
47 | C/C(=N/NS(=O)(=O)c1ccc(C)cc1)c1ccc2c(c1)OCO2 | 13
48 | CSc1ccc(/C=N/n2c(C)cc(C)cc2=O)cc1 | -2.09
49 | COc1ccc(CCNS(=O)(=O)c2cccc(F)c2)cc1OC | -1.75
50 | Cc1ccc(CNC(=O)COC(=O)CSc2ccc(Br)cc2C)cc1 | 10.9
51 | CCCCN(C(=O)c1ccc2c(c1)S(=O)(=O)N=C1CCCCCN12)c1c(N)n(CCCC)c(=O)[nH]c1=O | 8.23
52 | COc1ccc(CCNC(=O)C(=O)c2c(C)[nH]c3ccccc23)cc1 | 6.09
53 | NS(=O)(=O)c1ccc(NC(=O)CN2CCCc3ccccc32)cc1 | -5.73
54 | CCOc1ccc(CNc2nc3ccccc3n2C)cc1 | -31.4
55 | CC(C)CCN1CCN(C2CCN(c3ccc4c(c3)OCO4)CC2)CC1CCO (stereo not shown) | -17.6
56 | COc1ccc(-c2nc(CN3CCCC(C(=O)NC4CCCC4)C3)c(C)o2)cc1 (stereo not shown) | -64.4
57 | COc1cccc(CN(C)CC(=O)NCc2ccccc2Cl)c1OC | -7.66
58 | CCOC(=O)N1CCN(c2ncc(C(F)(F)F)cc2Cl)CC1 | 21.4
59 | Cc1cccn2c(=O)c3cc(C(=O)NC4CCCCC4C)n(C)c3nc12 (stereo not shown) | 13.7
60 | COc1ccc(-c2cc3c(=O)n(CC(=O)NCCCN4CCC(N5CCCCC5)CC4)ncn3n2)cc1 | 21.5
61 | CCCCc1cc(=O)oc2cc(C)cc(O)c12 | -17.2
62 | COc1ccc(C(=O)N/C(=C\c2ccco2)C(=O)NCCN2CCOCC2)cc1 | 8.33
63 | C(=N\N1CCN(Cc2cccc3ccccc23)CC1)/c1cccnc1 | -1.95
64 | CN(C(=S)Nc1ccc(SC(F)F)cc1)C(c1ccccc1)c1ccccc1 | -0.128
65 | Br.CCCc1nnc2n1N=C(c1ccc([N+](=O)[O-])cc1)CS2 | -38.6
66 | Cc1cc(N2CCOCC2)nc2ccc(NC(=S)NCCN(C)C)cc12 | 13.7

Row | SMILES | hERG current change (%, negative = inhibition) at 10uM [%]
67 | O=C(NCCN1CCN(c2cccc(Cl)c2)CC1)Nc1ccccc1 | -35.1
68 | COc1ccc(/C=N/NC(=O)c2ccncc2)cc1CN1CCN(c2ccc(F)cc2)CC1 | -77
69 | CC(C)Oc1ccc(N2CC(C(=O)Nc3ccccc3C(=O)NC3CC3)CC2=O)cc1 (stereo not shown) | -66.2
70 | Cc1cc(=O)oc2cc(OCC(O)CN3CCN(c4ccccc4)CC3)ccc12.Cl (stereo not shown) | -47.4
71 | COc1ccc(CCNC(=O)COC(=O)/C=C/c2ccc(OCC#N)c(OC)c2)cc1OC | -17.1
72 | COc1ccc(C(=O)Nc2cccc(S(C)(=O)=O)c2)cc1OC | 6.89
73 | Cc1ccc([N+](=O)[O-])cc1NC(=O)/C=C/C(=O)O | -2.79
74 | COc1ccc(C(=O)c2cc([N+](=O)[O-])ccc2N2CCOCC2)cc1 | -23.5
75 | Cc1ccc(NC(=O)c2sc(Cl)nc2-c2ccccc2)cc1C | 3.94
76 | O=C(COC(=O)c1cccnc1Nc1cccc(C(F)(F)F)c1)NC1CCS(=O)(=O)C1 (stereo not shown) | -16.1
77 | COC(=O)c1ccccc1NC(=O)CSc1nnc(-c2cccnc2)o1 | -6.93
78 | COC(=O)C1CCN(c2ccc([N+](=O)[O-])cc2[N+](=O)[O-])CC1 | -0.88
79 | CC1(C)Cc2cccc(OCC(=O)NCc3ccccc3F)c2O1 | -5.79
80 | O=S(=O)(Nc1cccc(-c2ccc(N3CCOCC3)nn2)c1)c1cc(Cl)ccc1Cl | -26.8
81 | Cc1cc(N2CCN(c3ccccn3)CC2)n2nc(C)nc2n1 | -51.4
82 | Cc1ccc(CCNC(=O)CNS(=O)(=O)c2ccc3nc(C)sc3c2)cc1 | 2.53
83 | Nc1ccc2nc(SCC(=O)N3CCOCC3)sc2c1 | 17
84 | COC(=O)C1=C(c2ccc(OC)c(OC)c2)C[C@@H]2CC[C@H]1N2C(=O)NCCOc1ccccc1Cl | -12.7
85 | CSc1ccc(C(=O)C2CCCN(C(=O)c3nn(C)c(=O)c4ccccc34)C2)cc1 (stereo not shown) | -64.9
